Results taken from PubChem BioAssay (NCI).
Compounds without any hit were thinned out: in the full panel of roughly 83,000, 20% have a hit.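 Cells were grown in 96-well plates and exposed to the test compound at a single concentration for 48 hours; results are reported as percent growth, with values below 10 considered active.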 The source made the active and inactive calls.

Experiments:
Test in all cases: NCI-60 one-dose screen, 48 h (100 = growth as untreated, 0 = no growth, -100 = all killed)
Settings in all cases: 10 µM
HCT-15 colon = system: HCT-15 colon
HT29 colon = system: HT29 colon
SNB-75 CNS = system: SNB-75 CNS
SNB-19 CNS = system: SNB-19 CNS
U251 CNS = system: U251 CNS
PC-3 prostate = system: PC-3 prostate
SK-MEL-5 melanoma = system: SK-MEL-5 melanoma
UACC-62 melanoma = system: UACC-62 melanoma
LOX IMVI melanoma = system: LOX IMVI melanoma
SK-MEL-28 melanoma = system: SK-MEL-28 melanoma
SK-MEL-2 melanoma = system: SK-MEL-2 melanoma
EKVX NSCLC = system: EKVX NSCLC
SN12C renal = system: SN12C renal
UO-31 renal = system: UO-31 renal
TK-10 renal = system: TK-10 renal
ACHN renal = system: ACHN renal
CAKI-1 renal = system: CAKI-1 renal
A498 renal = system: A498 renal
MOLT-4 leukemia = system: MOLT-4 leukemia
CCRF-CEM leukemia = system: CCRF-CEM leukemia

Measured: growth

COc1ccc(C(c2ccc(OCCN(C)C)cc2)c2cc3ccccc3c3ccccc23)cc1 (stereo not given)
inactive: SNB-75 CNS 86.8% | SNB-19 CNS 65% | U251 CNS 16.6% | PC-3 prostate 60.7% | SK-MEL-5 melanoma 58.6% | SK-MEL-2 melanoma 86.4% | EKVX NSCLC 56.6% | SN12C renal 64.4% | UO-31 renal 72.2% | TK-10 renal 88% | ACHN renal 21.6% | CAKI-1 renal 76.5% | A498 renal 101%
active: HCT-15 colon -30.9% | HT29 colon -7.37% | UACC-62 melanoma -47.8% | LOX IMVI melanoma -81% | SK-MEL-28 melanoma -77.8% | MOLT-4 leukemia 5.83%

Cc1noc(C)c1CSc1ccccc1C(=O)N1CCN(c2cccc(C(F)(F)F)c2)CC1
inactive: HCT-15 colon 72.4% | HT29 colon 69.4% | SNB-75 CNS 76.2% | SNB-19 CNS 81.5% | U251 CNS 88.2% | PC-3 prostate 55.3% | SK-MEL-5 melanoma 43.5% | UACC-62 melanoma 52.2% | LOX IMVI melanoma 74.9% | SK-MEL-28 melanoma 91.4% | SK-MEL-2 melanoma 85.1% | EKVX NSCLC 66.7% | SN12C renal 80.2% | UO-31 renal 67.5% | TK-10 renal 91.3% | ACHN renal 84.9% | CAKI-1 renal 68.8% | A498 renal 77.5% | MOLT-4 leukemia 67.6%

COc1ccc(-c2csc(NC(=O)c3ccc(Cc4n[nH]c(=O)c5cccnc45)cc3)n2)cc1
inactive: HCT-15 colon 85.8% | HT29 colon 104% | SNB-75 CNS 82.6% | SNB-19 CNS 89.8% | U251 CNS 99.1% | PC-3 prostate 77.9% | SK-MEL-5 melanoma 85.7% | UACC-62 melanoma 74.5% | LOX IMVI melanoma 90.3% | SK-MEL-28 melanoma 95.2% | SK-MEL-2 melanoma 110% | EKVX NSCLC 66.6% | SN12C renal 89.1% | UO-31 renal 51.9% | TK-10 renal 115% | ACHN renal 88.2% | CAKI-1 renal 84.5% | A498 renal 95.8% | MOLT-4 leukemia 97.2%

COc1ccc(-c2cc(-c3ccc(OC)c(OC)c3)nc(SCCCC(=O)NO)n2)cc1
active: HCT-15 colon 2.78% | HT29 colon 4.72% | SNB-75 CNS -19% | U251 CNS -9.1% | PC-3 prostate 1.17% | SK-MEL-5 melanoma -65.2% | UACC-62 melanoma -55.2% | LOX IMVI melanoma -79% | SK-MEL-2 melanoma -5.66% | EKVX NSCLC -15.3% | SN12C renal 5.59% | UO-31 renal -74.3% | TK-10 renal -0.0305% | ACHN renal -24.9% | CAKI-1 renal -29.2% | A498 renal -32.4% | MOLT-4 leukemia 7.15%
inactive: SNB-19 CNS 11.2% | SK-MEL-28 melanoma 19.2%

Oc1ccc(/C=N/N=C2c3ccccc3-c3ccccc32)c(O)c1
inactive: HCT-15 colon 46.4% | HT29 colon 97.5% | SNB-75 CNS 73.1% | SNB-19 CNS 80.3% | U251 CNS 78.7% | PC-3 prostate 72.9% | SK-MEL-5 melanoma 25.8% | UACC-62 melanoma 58.6% | LOX IMVI melanoma 70.3% | SK-MEL-28 melanoma 74.5% | SK-MEL-2 melanoma 80.9% | EKVX NSCLC 78.4% | SN12C renal 56.1% | UO-31 renal 56.1% | TK-10 renal 108% | ACHN renal 70.1% | CAKI-1 renal 66.8% | A498 renal 95.6% | CCRF-CEM leukemia 60.4% | MOLT-4 leukemia 77.9%

O=C1/C=C/[C@@H](O)[C@@H]2C[C@@H](O)C[C@H]2/C=C/CCC[C@H](CCc2ccc(NC(=S)Nc3ccc4c(c3)C(=O)OC43c4ccc(O)cc4Oc4cc(O)ccc43)cc2)O1
active: HCT-15 colon 3.98% | HT29 colon 1.54% | SK-MEL-5 melanoma -87.2% | LOX IMVI melanoma -51.4% | SK-MEL-28 melanoma 9.95% | SK-MEL-2 melanoma -9.15% | TK-10 renal -21.2% | A498 renal -29.7% | CCRF-CEM leukemia -2.59% | MOLT-4 leukemia -8.92%
inactive: SNB-75 CNS 48.9% | SNB-19 CNS 34.1% | U251 CNS 20% | PC-3 prostate 23.3% | UACC-62 melanoma 16.3% | EKVX NSCLC 12.7% | SN12C renal 10.1% | UO-31 renal 11% | ACHN renal 14.9% | CAKI-1 renal 22.2%

O=C1c2ccccc2C(=O)N1CCCCNc1ccccc1
inactive: HCT-15 colon 96.8% | HT29 colon 110% | SNB-75 CNS 90.8% | SNB-19 CNS 96.8% | U251 CNS 86.3% | PC-3 prostate 75.5% | SK-MEL-5 melanoma 105% | UACC-62 melanoma 96% | LOX IMVI melanoma 117% | SK-MEL-28 melanoma 113% | SK-MEL-2 melanoma 121% | EKVX NSCLC 127% | SN12C renal 50.4% | UO-31 renal 61.7% | TK-10 renal 117% | ACHN renal 104% | CAKI-1 renal 101% | A498 renal 70.2% | CCRF-CEM leukemia 21.3% | MOLT-4 leukemia 49.7%

C=CCn1c(SCC(=O)Nc2ccc(C(=O)/C=C/c3ccc(Cl)cc3)cc2)nnc1-c1cc(-c2ccccc2)nc2ccccc12
inactive: HT29 colon 40.9% | SNB-75 CNS 59.8% | SNB-19 CNS 66.9% | U251 CNS 48.1% | PC-3 prostate 70.4% | SK-MEL-5 melanoma 87.1% | UACC-62 melanoma 59.9% | SK-MEL-28 melanoma 99.7% | SK-MEL-2 melanoma 97.2% | EKVX NSCLC 79.1% | SN12C renal 70.8% | UO-31 renal 35.4% | TK-10 renal 94.8% | ACHN renal 82.3% | CAKI-1 renal 61.7% | A498 renal 81.4% | MOLT-4 leukemia 12.8%
active: HCT-15 colon 8.31% | LOX IMVI melanoma -82.4%
